The results in this text go back to PubChem BioAssay (Tox21).

Where “and” joins values, the source holds several entries; their conditions need not be identical. Equal entries are not always repeated. Inconclusive results are not listed. A structure can be active in one record and inactive in another. Calls of active or inactive are those of the source. Unless noted, calls follow the shape of the dose curve; as a rule, active = well fitted curve in the direction sought with a large enough effect in the repeat runs; inconclusive = weak or mixed curves; inactive = no such curve, though single readings can be large; an effect the other way counts as inactive or inconclusive.

A short description of test [1]: qHTS assay for small molecule agonists of the p53 signaling pathway (AID 651631; calls by dose curve; also: nearly all actives have a fitted effect of over 15% in size; also: potency is read from the fitted curve at half-maximal effect). The method, boiled down: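 Testing took place in human colorectal HCT-116 cells with stable p53RE-driven beta-lactamase. After 16 h of compound exposure at 37 °C, a FRET substrate was added and fluorescence recorded 2 h later.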
(Quantitative high-throughput screening tests each substance at several concentrations.)

Test [2] is described as follows: qHTS assay for small molecules that induce genotoxicity in human embryonic kidney cells expressing luciferase-tagged ATAD5 (AID 651632). Also: nearly all actives have a fitted effect of over 15% in size. The method, boiled down:
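Genotoxicity read-out via ATAD5-luciferase: HEK293T cells, 16 hr compound incubation at 37C, Amplite detection.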

Test [3] in a line: qHTS assay for small molecule agonists of the p53 signaling pathway - cell viability (AID 651633; calls by dose curve; also: nearly all actives have a fitted effect of over 30% in size; also: potency is read from the fitted curve at half-maximal effect). The method, boiled down:
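p53RE-bla cells, seeded at 4,000 per well and rested 5 h at 37 C/5% CO2, received compounds in DMSO for 16 h at 37 C. CellTiter-Glo was then added, and luminescence was read after 30 min at room temperature to gauge cytotoxicity.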

A short description of test [4]: qHTS assay for small molecule disruptors of the mitochondrial membrane potential - cell viability (AID 720634; calls by dose curve; also: nearly all actives have a fitted effect of over 20% in size; also: potency is read from the fitted curve at half-maximal effect). The method, boiled down:
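Human hepatoma HepG2 cells were treated for 1 hr with test chemicals, then given m-MPI dye and CellTiter-Glo. Cell viability reflects luminescence proportional to cellular ATP.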

Test [5] in a line: qHTS assay for small molecule disruptors of the mitochondrial membrane potential (AID 720635). Also: potency is read from the fitted curve at half-maximal effect. The method, boiled down:
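HepG2 cells (2,000/well) attached overnight at 37C, then took compound for 1 hr at 37C, 5% CO2. Mito-MPS dye was added for 30 min; fluorescence was read at 490/535 nm (monomers) and 540/590 nm (aggregates).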

A short description of test [6]: qHTS assay to test for compound auto fluorescence at 590 nm (red) in HepG2 cells (AID 720674). The procedure, abridged: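 Intrinsic compound fluorescence in the red window (Ex/Em 540/590 nm) is measured in attached HepG2 cells exposed for 1 hr, DMSO vehicle as baseline, benchmarked to Rose Bengal sodium.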
Test [7] in a line: qHTS assay to test for compound auto fluorescence at 535 nm (green) in HepG2 cells (AID 720675).
Test [8] in a line: qHTS assay to test for compound auto fluorescence at 460 nm (blue) in HEK293 cells (AID 720678). Also: potency is read from the fitted curve at half-maximal effect. The procedure, abridged: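 Cells were seeded and left to adhere for 4-5 hr at 37C. Compounds were then pin-transferred. After an overnight incubation at 37C under 5% CO2, intrinsic fluorescence at 405/460 nm was measured and referenced to triamterene.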
Test [9] can be described thus: qHTS assay to test for compound auto fluorescence at 590 nm (red) in HEK293 cells (AID 720679). The procedure, abridged: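 Each well held 2,000 HEK293 cells in medium containing 10% dialyzed FBS. Following 4-5 hr attachment at 37C, 23 nL test compound or DMSO was added; plates sat overnight, and red fluorescence (540/590nm) was recorded.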
Test [10] can be described thus: qHTS assay to test for compound auto fluorescence at 535 nm (green) in HEK293 cells (AID 720680).
A short description of test [11]: qHTS assay to test for compound auto fluorescence at 460 nm (blue) in HEK293 cell free culture (AID 720681). Also: potency is read from the fitted curve at half-maximal effect. The procedure, abridged: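 Test compounds were pinned into cell-free culture medium (DMEM with 10% FBS) and fluorescence was read directly at Ex/Em 405/460 nm. Signals were expressed as fluorescence equivalents of triamterene, with DMSO vehicle as control.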

Test [12] is described as follows: qHTS assay to test for compound auto fluorescence at 535 nm (green) in HEK293 cell free culture (AID 720682). The procedure, abridged: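 DMEM + 10% FBS, cell-free; cpd or DMSO pinned in; Ex485/Em535 read; output as fluorescein-equivalent signal.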
Test [13] is described as follows: qHTS assay to test for compound auto fluorescence at 590 nm (red) in HEK293 cell free culture (AID 720683). The method, boiled down: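 Tox21 10K library compounds were pinned into cell-free DMEM with 10% FBS and fluorescence was read at excitation 540 nm. Activity is expressed as Rose Bengal sodium equivalency.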
A short description of test [14]: qHTS assay to test for compound auto fluorescence at 590 nm (red) in HepG2 cell free culture (AID 720684). The procedure, abridged: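 Measured in medium alone (MEM containing 10% FBS) following pintool addition of compound; emission at 590 nm with 540 nm excitation, referenced to Rose Bengal sodium.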
Test [15] can be described thus: qHTS assay to test for compound auto fluorescence at 460 nm (blue) in HepG2 cell free culture (AID 720685). Also: potency is read from the fitted curve at half-maximal effect. The procedure, abridged:
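Compound (23 nL) or DMSO pinned into cell-free MEM with 10% FBS; blue fluorescence read at 405/460 nm excitation/emission, expressed as auto-fluorescence equivalency to triamterene.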

The nature of test [16]: qHTS assay to test for compound auto fluorescence at 535 nm (green) in HepG2 cell free culture (AID 720686).
Test [17] in a line: qHTS assay to test for compound auto fluorescence at 460 nm (blue) in HepG2 cells (AID 720687). Also: potency is read from the fitted curve at half-maximal effect. The procedure, abridged:
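Cells (2,000/well in MEM with 10% FBS) attached overnight at 37 C, then were exposed to compound or DMSO for 1 hr at 37 C, 5% CO2. Fluorescence read at Ex/Em 405/460 nm, expressed as triamterene-equivalent signal.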

Test [18] addresses Glucocorticoid receptor (Homo sapiens) (UniProt P04150). The test is described as follows: qHTS assay to identify small molecule agonists of the glucocorticoid receptor (GR) signaling pathway (AID 720691; active = well fitted activation curve with a large enough effect in the signal ratio in the repeat runs, not every such curve was filed as active; the % refers to the signal ratio). The method, boiled down:
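Beta-lactamase reporter activity, read as fluorescence intensity, was measured in GR-bla HeLa cells exposed to compounds for 18 h at 37 C and then loaded with LiveBLAzer B/G FRET substrate for 2 h at room temperature.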

For test [19] the target is unchanged. Description: qHTS assay to identify small molecule antagonists of the glucocorticoid receptor (GR) signaling pathway (AID 720692; active = well fitted inhibition curve with a large enough effect in the signal ratio in the repeat runs, not every such curve was filed as active; the % refers to the signal ratio). The method, boiled down: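 Fluorescence from cleaved LiveBLAzer B/G FRET substrate reports GRE-driven beta-lactamase in HeLa cells; compounds are tested against 5 nM dexamethasone (final) over 18 h at 37 C, substrate incubation 2 h at room temperature.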

A short description of test [20]: qHTS assay for small molecules that induce genotoxicity in human embryonic kidney cells expressing luciferase-tagged ATAD5 - cell viability (AID 651634; calls by dose curve; also: nearly all actives have a fitted effect of over 25% in size; also: potency is read from the fitted curve at half-maximal effect). The method, boiled down: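 Live-cell protease activity (CellTiter-Fluor, fluorescence) indicates viability. HEK293T cells with luciferase-tagged ATAD5; 15.5 hr compound treatment at 37C.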
Tags tell the direction and shape of the fitted curve or compound fluorescence and quenching.

Sequence of Glucocorticoid receptor (Homo sapiens) (P04150 whole entry, looked up): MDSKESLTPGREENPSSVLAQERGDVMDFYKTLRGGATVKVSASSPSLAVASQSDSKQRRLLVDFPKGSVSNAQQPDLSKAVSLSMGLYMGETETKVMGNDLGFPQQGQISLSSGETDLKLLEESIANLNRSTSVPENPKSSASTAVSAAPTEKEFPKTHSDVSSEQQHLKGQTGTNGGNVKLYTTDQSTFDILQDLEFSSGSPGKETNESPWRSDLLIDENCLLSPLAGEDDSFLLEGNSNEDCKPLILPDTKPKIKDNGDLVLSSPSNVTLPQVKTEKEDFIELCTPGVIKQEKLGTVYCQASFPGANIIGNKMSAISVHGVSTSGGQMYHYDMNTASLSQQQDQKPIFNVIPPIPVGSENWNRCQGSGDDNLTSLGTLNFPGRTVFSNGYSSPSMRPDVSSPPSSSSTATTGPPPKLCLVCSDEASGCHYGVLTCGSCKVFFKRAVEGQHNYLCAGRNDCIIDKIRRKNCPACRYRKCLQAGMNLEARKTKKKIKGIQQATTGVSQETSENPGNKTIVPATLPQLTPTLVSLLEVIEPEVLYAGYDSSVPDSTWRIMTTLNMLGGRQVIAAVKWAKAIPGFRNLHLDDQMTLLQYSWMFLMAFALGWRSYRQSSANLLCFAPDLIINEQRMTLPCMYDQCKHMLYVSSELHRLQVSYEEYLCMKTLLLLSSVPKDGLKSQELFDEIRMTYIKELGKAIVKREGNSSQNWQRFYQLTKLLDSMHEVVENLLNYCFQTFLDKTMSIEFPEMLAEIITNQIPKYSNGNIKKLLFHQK

`C=CC(=O)OCCCCCCCC`: the Potency entry in test [1], in test [2], in test [3], in [4], in test [5] and in test [7] was “inactive” in each case. In addition, the Potency result in [8], in [10], in test [11], in [12], in [15] and in [16] was “inactive” throughout. The Potency entry in test [17], in [18] and in test [19] was “inactive” in each case. The compound was classed as inactive in test [6], in test [9], in test [13] and in test [14].
For `Oc1c(Cl)cc(Cl)cc1Sc1cc(Cl)cc(Cl)c1O`, the Potency was 11.9 µM (active) and 34.9 µM (active) and 21.7 µM (active) in test [1]; 11.9 µM (active) and 30.7 µM (active) and 48.6 µM (active) in test [20]; 13.7 µM (active) and inactive in test [4]. In addition, the Potency entry in [2], in test [7], in test [8], in test [11], in [12] and in [15] was “inactive” in each case. Moreover, the Potency result in test [16] and in test [17] was “inactive” throughout. In addition, the result in [9] and in test [14] was inactive.
For `Oc1c(Cl)cc(Cl)c(Cl)c1Cc1c(O)c(Cl)cc(Cl)c1Cl`, the Potency in [1] is 13.3 µM (active) and 9.66 µM (active) and 54.5 µM (active); in test [3] it was 1.88 µM (active) and 68.4 µM (active) and 12.2 µM (active); in test [20], 6.68 µM (active) and 2.72 µM (active) and 1.93 µM (active); in test [5], 841 nM (active) and 484 nM (active) and 344 nM (active). In addition, the Potency entry in [2], in test [7], in [8], in test [10], in test [11] and in test [12] was “inactive” in each case. The Potency entry in [15], in test [16] and in [17] was “inactive” in each case. Besides, the compound was classed as inactive in test [6], in [9], in [13] and in [14].
As to `CCN(CC)c1ccc2c(C)cc(=O)oc2c1`, the Potency in test [1] was 30.9 µM (active) and 27.3 µM (active); in test [8] it was 39.8 µM [fluorescent] (active); in test [11] it was 39.8 µM (active); in test [15] it was 35.5 µM [fluorescent] (active) and 39.8 µM [fluorescent] (active); in test [17], 39.8 µM [fluorescent] (active). The Potency entry in test [2], in [20], in [7], in [12] and in [16] was “inactive” throughout. Besides, the compound was classed as inactive in test [9], in test [13] and in test [14].
As for `CO[Si](OC)(OC)c1ccccc1`, the Potency entry in test [1], in test [2], in [3], in test [4], in [5] and in test [7] was “inactive” each time. Moreover, the Potency entry in [8], in test [11], in [12], in [15], in test [16] and in test [17] was “inactive” throughout. For the same compound, the Potency result in test [18] and in test [19] was “inactive” throughout. Besides, the compound was called inactive in [6], in test [9], in [13] and in test [14].
Regarding `CCN1CCCC1CNC(=O)c1cc(S(=O)(=O)CC)c(N)cc1OC` (stereo not given), the Potency result in test [1], in test [2], in test [3], in test [4], in test [5] and in test [7] was “inactive” in each case. The Potency result in test [8], in [10], in test [11], in test [12], in [15] and in test [16] was “inactive” throughout. Besides, the Potency result in [17], in test [18] and in test [19] was “inactive” throughout. In addition, the call in test [6], in test [9] and in test [14] was inactive.
For the compound `CCc1ccc(C(c2ccc(CC)cc2)C(Cl)Cl)cc1`, the Potency entry in test [1], in [2], in [4], in [7], in test [8] and in [10] was “inactive” in each case. The Potency result in test [11], in test [12], in [15], in [16], in [17] and in [18] was “inactive” throughout. Further, the Potency in test [5] was 49.3 µM (active) and 27.3 µM (active). For the same compound, the compound was called inactive in test [6], in test [9] and in test [14].
Take `CC(=O)C1=C(C)[C@@H]2C[C@@]3(C1)[C@H](C)CC[C@H]3C2(C)C`: the Potency entry in test [1], in [2], in [3], in [20], in test [7] and in test [8] was “inactive” throughout. The Potency result in test [10], in [11], in test [12], in test [15], in [16] and in test [17] was “inactive” throughout. Besides, the compound was called inactive in [6], in test [9], in test [13] and in test [14].
